A number with no mark means an inactive call.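 How the source made its calls: active = AUC reduced over 20% with Padj below 0.05 in at least 2 of 3 replicates; inactive = otherwise.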
What was measured:
Test in all cases: growth AUC relative to DMSO control (median of replicates) (fraction); higher = more growth (less inhibition), active = hit call of the paper
Settings in all cases: 20 µM; 24 h
[1] = test system: Akkermansia muciniphila
Summary of the method: (§1)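 Gut bacterial monocultures were grown anaerobically at 37 °C in mGAM from a starting OD600 of 0.05 with 20 µM compound (1% DMSO), in round-bottom 96-well plates under pierced gas-permeable seals, and OD600 was read hourly for 24 h. With the minimum OD set to 0, area under the growth curve was normalised to the plate median of solvent-only wells, or to row and column medians on the industrial chemical plate. Each value is the median of three biological replicates grown on separate days.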

[2] = test system: Bacteroides caccae
Summary of the method: as §1

[3] = test system: Bacteroides clarus
Summary of the method: as §1

[4] = test system: Bacteroides dorei
Summary of the method: as §1

[5] = test system: Bacteroides stercoris
Summary of the method: as §1

[6] = test system: Bacteroides thetaiotaomicron
Summary of the method: as §1

[7] = test system: Bacteroides uniformis
Summary of the method: as §1

[8] = test system: Bifidobacterium longum subsp. longum
Summary of the method: as §1

[9] = test system: Clostridium difficile
Summary of the method: as §1

[10] = test system: Collinsella aerofaciens
Summary of the method: as §1

[11] = test system: Coprococcus comes
Summary of the method: as §1

[12] = test system: Escherichia coli ED1a
Summary of the method: as §1

[13] = test system: Escherichia coli IAI1
Summary of the method: as §1

[14] = test system: Eubacterium rectale
Summary of the method: as §1

[15] = test system: Fusobacterium nucleatum subsp. animalis
Summary of the method: as §1

[16] = test system: Lactobacillus gasseri
Summary of the method: as §1

[17] = test system: Lactobacillus paracasei
Summary of the method: as §1

[18] = test system: Odoribacter splanchnicus
Summary of the method: as §1

[19] = test system: Parabacteroides distasonis
Summary of the method: as §1

[20] = test system: Parabacteroides merdae
Summary of the method: as §1

| SMILES | growth AUC [1] | growth AUC [2] | growth AUC [3] | growth AUC [4] | growth AUC [5] | growth AUC [6] | growth AUC [7] | growth AUC [8] | growth AUC [9] | growth AUC [10] | growth AUC [11] | growth AUC [12] | growth AUC [13] | growth AUC [14] | growth AUC [15] | growth AUC [16] | growth AUC [17] | growth AUC [18] | growth AUC [19] | growth AUC [20] |
| --- | --- | --- | --- | --- | --- | --- | --- | --- | --- | --- | --- | --- | --- | --- | --- | --- | --- | --- | --- | --- |
| O=S(=O)(Oc1ccc(Cl)cc1Cl)c1ccccc1 | 0.953 | 0.956 | 1 | 0.939 | 0.967 | 1.01 | 0.996 | 1.1 | 1.01 | 0.98 | 1.03 | 0.98 | 0.986 | 1.02 | 0.938 | 1.03 | 1.14 | 1.09 | 0.972 | 1.02 |
| c1ccc(Nc2ccccc2)cc1 | 0.883 | 1.01 | 0.94 | 1.03 | 0.951 | 1 | 0.981 | 0.953 | 0.999 | 1.01 | 0.97 | 0.986 | 1.01 | 0.9 | 0.988 | 1.1 | 0.878 | 1.03 | 1.02 | 0.983 |
| CCOCOc1ccc(C(=O)Nc2cccc(Cl)c2Cl)cc1 | 1.04 | 0.855 | 0.881 | 0.972 | 0.836 | 0.884 | 0.912 | 0.907 | 1.02 | 0.956 | 0.977 | 0.977 | 0.953 | 0.961 | 0.901 | 1.05 | 0.985 | 0.975 | 0.976 | 0.961 |
| COC(=O)c1ccc(C(=O)OC)cc1 | 0.99 | 0.964 | 0.978 | 1.01 | 1.02 | 0.991 | 0.972 | 0.993 | 1.01 | 1.01 | 0.981 | 1 | 0.989 | 1 | 1.01 | 0.981 | 0.958 | 0.989 | 0.993 | 0.993 |
| c1ccc2c(c1)ccc1ccccc12 | 1.02 | 0.983 | 1.01 | 0.996 | 0.999 | 1.01 | 1 | 1.01 | 1 | 1.02 | 0.965 | 1.01 | 1.01 | 1.01 | 0.985 | 0.994 | 0.999 | 1.01 | 1.04 | 1.01 |
| CCOc1ccc(NC(=O)OC(C)C)cc1OCC | 1.08 | 0.95 | 1.02 | 0.928 | 1.2 | 0.844 | 0.938 | 1.05 | 0.971 | 0.974 | 0.942 | 1.01 | 1.04 | 1.21 | 1.09 | 0.99 | 0.835 | 0.722 (active) | 0.989 | 0.998 |
| c1ccc2cc3c(ccc4ccccc43)cc2c1 | 1.01 | 0.994 | 1 | 0.993 | 0.994 | 1.01 | 1.01 | 0.962 | 0.992 | 1 | 1 | 0.999 | 0.994 | 1.08 | 1.01 | 0.969 | 1 | 0.992 | 0.961 | 0.995 |
| Cc1cccc(C)c1O | 1.02 | 1.04 | 0.987 | 1.01 | 1.03 | 1.02 | 1 | 0.946 | 1.03 | 1.02 | 1 | 1.04 | 1 | 0.923 | 0.993 | 1.06 | 0.978 | 0.943 | 0.995 | 0.995 |
| O=C(NCc1ncc(C(F)(F)F)cc1Cl)c1c(Cl)cccc1Cl | 0.937 | 0.973 | 0.967 | 0.975 | 1.17 | 0.95 | 1.02 | 1.04 | 1 | 0.987 | 1.03 | 0.963 | 1.03 | 0.98 | 1.01 | 1.04 | 0.981 | 0.938 | 0.971 | 0.979 |
| COC(=O)Cc1cccc2ccccc12 | 1.01 | 1.01 | 0.989 | 0.965 | 1.07 | 0.995 | 1 | 1.02 | 1.01 | 0.96 | 0.997 | 0.969 | 0.968 | 1.07 | 0.996 | 0.924 | 0.974 | 1.08 | 0.986 | 0.995 |
| CCOCCOC(=O)C(C)Oc1ccc(Oc2ncc(C(F)(F)F)cc2Cl)cc1 (stereo not given) | 1.02 | 0.955 | 0.968 | 0.948 | 0.903 | 0.998 | 0.903 | 1.01 | 1.01 | 1.03 | 0.989 | 0.996 | 0.986 | 1.05 | 1.05 | 0.952 | 1.02 | 1.07 | 0.859 | 0.991 |
| C=CCOC(Cn1ccnc1)c1ccc(Cl)cc1Cl (stereo not given) | 0.972 | 0.944 | 0.96 | 0.959 | 1.12 | 0.983 | 0.941 | 1.05 | 0.926 | 0.873 | 0.0723 (active) | 0.986 | 0.967 | 0.0607 (active) | 0.938 | 0.851 | 0.969 | 0.882 | 0.847 | 0.919 |
| CCN(CC)C(=O)c1cccc(C)c1 | 1.03 | 0.985 | 1.03 | 1.05 | 1.05 | 0.975 | 0.998 | 1.02 | 0.982 | 0.952 | 0.974 | 1 | 1.01 | 1.06 | 1.04 | 0.966 | 0.977 | 1.13 | 1.01 | 1.04 |
| CC(C)OC(=O)c1cc(C(=O)OC(C)C)cc([N+](=O)[O-])c1 | 0.939 | 0.977 | 0.987 | 0.974 | 0.933 | 0.933 | 0.924 | 0.932 | 0.992 | 0.947 | 0.97 | 0.998 | 0.988 | 0.972 | 0.98 | 0.968 | 0.964 | 1.06 | 0.963 | 0.921 |
| CCc1ccc(O)cc1 | 0.993 | 0.884 | 1.01 | 0.95 | 1.24 | 0.989 | 1.01 | 1.01 | 0.957 | 0.919 | 0.934 | 1.02 | 0.997 | 0.988 | 1.13 | 0.963 | 0.84 | 0.979 | 1.02 | 0.968 |

Source: the supplement of paper PMC12669032
